Hits are enriched below; roughly 2% of the tested compounds scored in any of these assays.
Calb FLC: affects C. albicans growth with fluconazole | C. albicans CaCi-2 (fluconazole-resistant clinical isolate) + fluconazole, Alamar Blue growth, 48 h | growth inhibition, % (concentration not given with the values) | hit rate 0.57% among 300,000;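 active = growth inhibition above about 58% in most replicates, limit read from the data, passing the limit was not always enough; inconclusive = exactly half the replicates above a set limit; inactive = most replicates below a set limit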;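 note: all wells also contain fluconazole at 8 µg/ml as a sub-toxic cotreatment; 0% = median of DMSO wells and 100% = median of geldanamycin control wells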
697 NFkB inh: lowers PMA/ionomycin-induced NF-kB signal in 697 B cells | 697 B-cell NF-kB luciferase reporter, 16 h | inhibition, % at 4 µM | hit rate 0.33% among 330,000 | AID 435022; in the data active = inhibition above about 35%
Beta apoptosis: blocks beta cell apoptosis. INS-1E cytokine-induced death, ATP luminescence, 48 h; percent of positive-control rescue, neutral wells zero. protection from apoptosis, % (no concentration beside the values). hit rate 0.8% among 300,000. AID 435005;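 active = Every replicate reaches about 75%, or at least half do and their mean reaches it too, limit read from the data; inconclusive = At least half of replicates reach the limit but their mean does not; inactive = Under half of replicates reach the limit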;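 note: 0% = cytokine-treated negative control wells and 100% = positive control rescue; higher means more ATP so stronger rescue from cytokine killing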
Shn3 3UTR inh: Schnurri-3 reporter inhibition in Clone20 osteoblasts; inhibition, % at 12.5 µM; hit rate 0.52% among 360,000; Clone20 osteoblast Shn3 3'UTR firefly luciferase, 24 h;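 active = mean inhibition of at least 75% with every replicate also reaching 75%; inconclusive = mean inhibition at least 75% but some replicate below; inactive = mean inhibition below 75%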;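 note: 0% = median of neutral control wells and 100% = pilot-screen positive control compound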
Jurkat NFkB inh: lowers PMA/ionomycin-induced NF-kB signal in Jurkat cells; PMA/ionomycin-induced NF-kB luciferase reporter, luminescence; hit rate 0.53% among 330,000; AID 435003; inhibition, % at 4 µM; in the data active = inhibition above about 50%
Jurkat NFkB conf: lowers PMA/ionomycin-induced NF-kB signal in Jurkat cells. shares compounds with Jurkat NFkB inh. Jurkat NF-kB luciferase, 16 h. inhibition, % at 4 µM. hit rate 27% among 2,700;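 active = inhibition reaching about 45% at 4 µM in either replicate, limit read from the data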;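 note: plate controls were PMA/ionomycin stimulated DMSO wells for no effect and unstimulated DMSO wells for full effect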
Starred values were filed as active, the others as inactive; ? = inconclusive; . = not tested or not shown.

SMILES	Calb FLC	697 NFkB inh	Beta apoptosis	Shn3 3UTR inh	Jurkat NFkB inh	Jurkat NFkB conf
Nc1nc(CCl)nc(N(c2ccccc2)c2ccccc2)n1	4.7	33.6	23.1	16.3	76.0*	19.4
CCOc1cc(S(=O)(=O)N2CC=C(c3ccc(F)cc3)CC2)c(OCC)cc1-n1cnnn1	?	-61.1	31.5	-7.6	55.6*	23.0
CCC(NC(=O)c1cncc(Br)c1)c1ccccc1 (stereo unspecified)	-17.0	14.4	-3.1	3.4	-5.0	.
COc1ccc(N2C(=S)N(C(=O)c3ccccc3)C(=Nc3ccccc3)C2=Nc2ccccc2)cc1	4.7	-225.4	9.0	4.9	-176.1	-63.0
Cc1ccc(SCC(=O)OCC(=O)NCCc2ccccc2)cc1C	.	5.1	2.0	10.1	-1.8	.
CCOC(=O)c1c(C)[nH]c(C(=O)N/N=C/c2ccc(OC)c(OC)c2)c1C	-1.3	-21.7	19.6	19.3	55.4*	10.5
COC(=O)C1(C)NC(c2cccc(C)c2)C2C(=O)N(c3ccccc3)C(=O)C21 (stereo unspecified)	.	.	.	-16.9	.	.
Brc1ccc2c(c1)C(C1=NCCN1)c1ccccc1CS2 (stereo unspecified)	12.0	0.9	8.0	12.0	60.0*	56.5*
COc1ccc(OC)c(Nc2cc(C)nc3ccccc23)c1	11.6	-37.4	3.4	30.2	66.8*	9.6
O=C(CSc1nnc(CNC(=O)c2cccs2)o1)Nc1ccc(F)cc1F	-6.4	4.5	-3.8	-2.0	7.4	.
COc1ccccc1N1C(=NC(=O)COc2ccccc2)SC2CS(=O)(=O)CC21 (stereo unspecified)	-6.3	2.1	-4.5	3.8	-0.4	.
O=C(N/N=C/c1ccsc1)c1cc(-c2ccncc2)nc2ccccc12	-1.0	-75.2	7.0	9.7	55.3*	19.1
Cc1ccc(NC(=O)C2=C(c3ccccc3)S(=O)(=O)CCS2(=O)=O)cc1	16.9	-78.8	?	95.9*	62.6*	34.1
COc1ccc(C=O)cc1COc1ccc2c(c1)OCO2	.	9.0	.	-2.2	58.9*	11.8
CSc1ccccc1OCc1cc(C(=O)N(Cc2nccn2C)C(C)C)no1	-52.1	-13.0	.	-34.1	-3.7	.
COc1ccc(-n2ncc3c(SCC(=O)OC(C)C)ncnc32)cc1	.	.	.	7.2	.	.
COc1ccc(/C=C(/C(=O)c2cccs2)N2C=CC=CC2=C(C#N)C#N)cc1	29.1	.	.	66.6	.	.
Cc1ccn2cc(-c3cccc([N+](=O)[O-])c3)nc2c1	-8.2	-189.7	9.4	-56.7	-166.2	-94.9
C=CCOC(=O)COc1ccc2c3c(c(=O)oc2c1)CCCC3	.	.	.	-9.7	.	.
O=[N+]([O-])c1ccc(O)c(/C=N/Nc2nc3ccccc3[nH]2)c1	31.7	-65.0	99.1*	72.4	55.3*	33.9
COc1cccc(CNC(C)(C)CO)c1OCc1ccc(Cl)cc1	-1.4	-1.4	-1.2	9.1	7.4	.
c1ccc(N2CCN(Cc3nc4ccccc4[nH]3)CC2)nc1	3.7	9.6	-3.8	3.0	11.0	.
CC(=O)Nc1nc2[nH]ccc2c(=O)[nH]1	.	.	.	11.0	.	.
Cc1nc2ccc(NC(=O)c3cc(Cl)ccn3)cc2s1	-14.4	-196.9	-1.3	-21.0	-162.2	-109.3
Cc1ccc(O)c(-c2cc(-c3ccc(F)cc3)no2)c1	-7.8	-230.1	.	-38.9	-193.5	-144.4
SMILES	Calb FLC	697 NFkB inh	Beta apoptosis	Shn3 3UTR inh	Jurkat NFkB inh	Jurkat NFkB conf
CSc1ccc(CN2CCN(Cc3ccc([N+](=O)[O-])cc3)CC2)cc1	-10.6	-23.8	-3.7	21.8	54.8*	25.8
Nc1cccc2cccc([N+](=O)[O-])c12	.	.	.	3.8	.	.
CCc1cccc2sc(N3CCN(C(=O)c4ccc([N+](=O)[O-])o4)CC3)nc12	14.0	-8.1	25.2	75.5	50.8*	-13.2
COc1ccc(-n2nnnc2-c2cccc(OC)c2)cc1	-1.9	-4.8	6.0	.	50.0	42.2
COc1ccc(Nc2nc(N3CCCC3)c3ccccc3n2)cc1	11.9	-24.2	81.4*	86.7*	57.8*	19.8
O=C(Nc1ccccc1)C(=O)Nc1ccc2c(c1)N(C(=O)C1CC1)CCC2	-7.3	-151.2	30.8	-38.5	-163.0	-71.2
CCc1c(C(=O)NN2C(=O)C3CCCCC3C2=O)csc1C (stereo unspecified)	0.8	-17.2	-2.4	-8.8	-9.9	.
Cc1ccc(Nc2nc(-c3ccc(O)c(O)c3)cs2)nc1	35.3	-33.7	.	.	53.2*	-0.7
Cc1cc(C)n2nc(C(=O)Nc3ccc4c(c3)OCO4)cc2n1	24.1	-164.3	4.1	-54.1	-188.2	-79.6
CCN(CC(=O)Nc1ccc2c(c1)OCCO2)S(=O)(=O)c1ccc(F)cc1	-4.3	18.4	-0.4	0.2	-8.0	.
CCOC(=O)c1c(-c2ccc(-c3ccccc3)cc2)csc1NC(=O)CNCCN(C)C	4.0	-0.6	55.2	49.8	51.6*	9.8
Cc1nc(-c2ccccc2)sc1-c1ccn[nH]1	23.7	-200.6	-2.5	-16.1	-185.1	-117.5
CCc1nnc(NC(=O)CSc2nnc(CNc3ccc(C)cc3)n2C)s1	22.2	20.0	1.7	-21.7	-2.4	.
CN(C(=O)c1ccccc1OC1CCN(S(C)(=O)=O)CC1)C1CCOC1 (stereo unspecified)	3.8	21.5	-1.1	4.0	-15.2	.
Cc1cc(Nc2ccccc2Cl)c2ccccc2n1	-0.8	-16.0	16.5	39.4	15.2	.
O=C1NN(c2ccccc2)C(=O)C1=Cc1ccccc1O	.	.	.	0.1	.	.
CCOC(=O)C(C)Oc1cccc2c(=O)n(CC(=O)NCc3ccc(F)cc3)ccc12 (stereo unspecified)	6.1	-8.0	19.2	27.4	73.0*	48.2*
O=C(NC(Cc1cccc(F)c1)C(=O)O)C1CCCCC1 (stereo unspecified)	.	13.0	0.8	-12.4	4.8	.
NC(=O)N1c2ccccc2C=Cc2ccccc21	0.1	16.8	-17.9	11.4	-4.8	.
COc1ccc(-c2cc(-c3cc(C)ccc3O)[nH]n2)cc1	1.3	10.0	.	-18.7	77.4*	38.2
CS(=O)(=O)c1ccc(Sc2nc3ccccc3s2)c([N+](=O)[O-])c1	2.3	-24.4	-23.8	95.4*	93.7*	58.4*
CCCNC(=O)c1cc(C2CCCCN2C(=O)OCC(C)C)on1 (stereo unspecified)	.	.	.	-0.1	.	.
COc1ccc(N2CCN(CCN3C(=O)c4ccccc4C3=O)CC2)cc1	4.5	-5.4	-1.7	-18.8	12.7	.
N/C(=N\OC(=O)c1ccc2c(c1)OCO2)c1cccc([N+](=O)[O-])c1	-10.4	-38.0	1.8	-97.0	-61.6	.
CC(=O)Nc1ccc(-c2csc(Nc3ccc(Cl)cn3)n2)cc1	52.3	-25.8	5.1	-8.5	18.1	.
CC(C)CN(C(=O)CN(C)C(=O)c1ccco1)c1c(N)n(CC(C)C)c(=O)[nH]c1=O	-7.5	-2.5	-6.2	-0.6	-3.3	.
CCOc1ccc(S(=O)(=O)NCc2ccccn2)cc1NC(=O)c1ccccc1F	2.4	11.0	6.6	2.6	53.7*	44.8

Source: PubChem (several laboratories)
